Data on seven compounds can be found in PubChem BioAssay (NCI).

What all share (assay): NCI-60 one-dose screen, 48 h (100 = growth as untreated, 0 = no growth, -100 = all killed)
One experiment has as its system DU-145 prostate. The conditions noted are these: 10 µM unless noted.
Another experiment relates to K-562 leukemia. The following applies: 10 µM unless noted.
The subject of another experiment is MALME-3M melanoma. The conditions noted are these: 10 µM unless noted.
The subject of the next experiment is MDA-MB-231 breast. The following applies: 10 µM unless noted.
The subject of a further experiment is RXF 393 renal. The following applies: 10 µM unless noted.
In another experiment the test system is SF-268 CNS. The conditions noted are these: 10 µM unless noted.
Another experiment concerns SF-295 CNS. The conditions noted are these: 10 µM unless noted.
The subject of the next experiment is SF-539 CNS. The following applies: 10 µM unless noted.
For another experiment, the system named is UACC-257 melanoma. The following applies: 10 µM unless noted.
Another experiment deals with M14 melanoma. The following applies: 10 µM unless noted.
For another experiment, the system named is HCT-15 colon. The conditions noted are these: 10 µM unless noted.
In another experiment the test system is SNB-75 CNS. The conditions noted are these: 10 µM unless noted.
The next experiment has as its system SNB-19 CNS. The conditions noted are these: 10 µM unless noted.
The subject of a further experiment is U251 CNS. The conditions noted are these: 10 µM unless noted.
The next experiment relates to PC-3 prostate. The conditions noted are these: 10 µM unless noted.
The test system of the next experiment is SK-MEL-5 melanoma. The conditions noted are these: 10 µM unless noted.
The test system of the next experiment is UACC-62 melanoma. The following applies: 10 µM unless noted.
A further experiment deals with LOX IMVI melanoma. The conditions noted are these: 10 µM.
The subject of another experiment is SK-MEL-28 melanoma. The following applies: 10 µM unless noted.
In another experiment the test system is HT29 colon. The conditions noted are these: 10 µM unless noted.

SMILES strings stand for the structures. The panel holds about 83,000 compounds, 20% with a hit somewhere; the sample as a whole holds those more often.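 Single-concentration screen, 48 h exposure, 96-well plates. Endpoint: percent growth. Below 10 = active.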 Unmarked numbers belong to inactive results. Activity calls are given as the source filed them.

Regarding `COc1ccc2oc(=O)c(C3(C)NC(=O)c4c(/C=C/C(=O)OC(C)(C)C)cccc4N3)cc2c1` (configuration not stated), the growth is 69.5% in the experiment on DU-145 prostate; 25.5% with K-562 leukemia; 40.5% with MALME-3M melanoma; 49.1% in the experiment with MDA-MB-231 breast; 40.3% in the experiment on RXF 393 renal; 58.1% in the experiment with SF-268 CNS. Besides, the growth is 39.3% in the experiment on SF-295 CNS; 67.6% in the experiment on SF-539 CNS; 32.6% in the experiment on UACC-257 melanoma; 48.7% in the experiment on M14 melanoma; 32.6% in the experiment on HCT-15 colon; 56.3% in the experiment with SNB-75 CNS. The growth in the experiment with SNB-19 CNS was 50.8%; with U251 CNS, 48.4%; in the experiment on PC-3 prostate it was 15.6%; with SK-MEL-5 melanoma it was -59.8% (active); with UACC-62 melanoma it was 20.4%; in the experiment with LOX IMVI melanoma, 49.1%. For the same compound, the growth in the experiment on SK-MEL-28 melanoma was 40.6%.
As to `CC(=O)Nc1ccc(-n2cnc3cc(-c4ccc(O)cc4)ccc32)cc1C(F)(F)F`, the growth was 23% in the experiment with DU-145 prostate; 25% in the experiment on K-562 leukemia; 19.1% in the experiment with MALME-3M melanoma; 42.7% with MDA-MB-231 breast; 26% with RXF 393 renal; 21.7% in the experiment with SF-268 CNS. For the same compound, the growth with SF-295 CNS is -13.7% (active); in the experiment with SF-539 CNS it was 24.2%; in the experiment with UACC-257 melanoma, 39.7%; in the experiment with M14 melanoma, 30.3%; with HCT-15 colon it was 16.1%; with SNB-75 CNS it was 8.79% (active). The growth in the experiment on SNB-19 CNS was 27.8%; with U251 CNS, 18%; in the experiment on PC-3 prostate it was 44.8%; with SK-MEL-5 melanoma, 5.35% (active); in the experiment with UACC-62 melanoma, 21.1%; in the experiment on SK-MEL-28 melanoma, 20.5%.
Consider `CCOC(=O)c1ccc(Nc2nc(NN)nc(-c3ccc(OC)cc3)c2C#N)cc1`, for which the growth in the experiment on DU-145 prostate is 113%; with K-562 leukemia, 1.69% (active); in the experiment with MALME-3M melanoma it was 92.4%; in the experiment on MDA-MB-231 breast, 85.1%; with RXF 393 renal, 124%; with SF-268 CNS, 98.2%. For the same compound, the growth with SF-295 CNS was 111%; in the experiment with SF-539 CNS it was 110%; in the experiment with UACC-257 melanoma it was 46%; with M14 melanoma, 71.6%; with HCT-15 colon it was 106%; in the experiment on SNB-19 CNS, 92.2%. Moreover, the growth is 106% with U251 CNS; 85.2% with PC-3 prostate; 90.1% in the experiment on SK-MEL-5 melanoma; 93.4% in the experiment with UACC-62 melanoma; 114% in the experiment on LOX IMVI melanoma.
On to `Cc1nc(Nc2ncc(C(=O)Nc3c(C)cccc3Cl)s2)cc(N2CCN(CCCNC(=O)COc3ccc(C4CCC(=O)NC4=O)cc3)CC2)n1` (configuration not stated), for which the growth in the experiment on DU-145 prostate was 41.9%; in the experiment with K-562 leukemia it was 9.96% (active); in the experiment with MALME-3M melanoma it was 91.6%; in the experiment on MDA-MB-231 breast it was -4.03% (active); in the experiment on RXF 393 renal it was -51.2% (active); with SF-268 CNS it was 43.6%. Further, the growth in the experiment on SF-295 CNS was 48.3%; in the experiment on SF-539 CNS it was 7.74% (active); in the experiment on UACC-257 melanoma it was 77.9%; with M14 melanoma, 60.2%; in the experiment on HCT-15 colon it was 68.3%; in the experiment on SNB-19 CNS it was 47.9%. In addition, the growth with U251 CNS was 62.6%; in the experiment on PC-3 prostate, 44.1%; in the experiment on SK-MEL-5 melanoma, 73.7%; in the experiment on UACC-62 melanoma, 55.4%; in the experiment with LOX IMVI melanoma it was -96.6% (active); with SK-MEL-28 melanoma it was 89.4%.
`CCOc1ccc(C(=O)NC(=S)Nc2ccc(S(N)(=O)=O)cc2)cc1`: the growth was 105% [100 µM] in the experiment with DU-145 prostate; 98.1% [100 µM] in the experiment with K-562 leukemia; 87.6% [100 µM] with MALME-3M melanoma; 102% [100 µM] in the experiment on MDA-MB-231 breast; 102% [100 µM] in the experiment with RXF 393 renal; 102% [100 µM] with SF-268 CNS. The growth in the experiment with SF-295 CNS was 104% [100 µM]; in the experiment with SF-539 CNS, 91.7% [100 µM]; in the experiment on UACC-257 melanoma it was 90.6% [100 µM]; with M14 melanoma, 102% [100 µM]; with HCT-15 colon, 111% [100 µM]; with HT29 colon it was 98.1% [100 µM]. Moreover, the growth in the experiment on SNB-19 CNS was 104% [100 µM]; with U251 CNS, 96.7% [100 µM]; in the experiment on PC-3 prostate, 92.1% [100 µM]; with SK-MEL-5 melanoma it was 88.1% [100 µM]; with UACC-62 melanoma, 94.8% [100 µM]; with SK-MEL-28 melanoma, 107% [100 µM].
As to `CC1(C)CC[C@]2(C(=O)Nc3ccc(F)cc3)CC[C@]3(C)C(=CCC4[C@@]5(C)C[C@@H](O)[C@H](O)[C@@](C)(CO)C5CC[C@]43C)C2C1` (some centres not stated), the growth is 59.7% with DU-145 prostate; 18% in the experiment on K-562 leukemia; 60.7% with MALME-3M melanoma; 27.8% with MDA-MB-231 breast; -6.8% (active) in the experiment on RXF 393 renal; 52.6% in the experiment with SF-268 CNS. Also, the growth in the experiment on SF-295 CNS is 26.1%; with SF-539 CNS, 49.7%; with UACC-257 melanoma, 27.7%; with M14 melanoma, 46.6%; with HCT-15 colon, 24.1%; with SNB-75 CNS it was 81.7%. For the same compound, the growth was 38.3% with U251 CNS; 11.2% in the experiment on PC-3 prostate; -47.6% (active) with SK-MEL-5 melanoma; 35% in the experiment on UACC-62 melanoma; 26.5% in the experiment on LOX IMVI melanoma; 52.9% in the experiment on SK-MEL-28 melanoma.
As for `COC1=C[C@]23CCC(=O)N2CCc2cc4c(cc2[C@@H]3[C@@H]1OC(=O)[C@H](C)O)OCO4`, the growth in the experiment with DU-145 prostate was 31.7%; with K-562 leukemia it was 7.08% (active); in the experiment with MALME-3M melanoma, -28.6% (active); with MDA-MB-231 breast it was 61.8%; in the experiment with RXF 393 renal, 5.61% (active); with SF-268 CNS it was 66.2%. The growth in the experiment on SF-295 CNS was 29.7%; with SF-539 CNS, -34.5% (active); in the experiment on UACC-257 melanoma, 27.9%; in the experiment with M14 melanoma it was 10.4%; in the experiment with HCT-15 colon, -1.4% (active); in the experiment on SNB-75 CNS, -10.6% (active). Also, the growth with SNB-19 CNS was -1.61% (active); with U251 CNS it was -3.63% (active); in the experiment with PC-3 prostate it was 14.8%; with SK-MEL-5 melanoma, -2.42% (active); with UACC-62 melanoma it was 31.5%; with LOX IMVI melanoma it was -57.2% (active). Further, in the experiment with SK-MEL-28 melanoma, the growth is 15.1%.
